Sampled rows, rich in hits. Any-hit rate of the full collection: about 3.5%.
Pf apPOL inh: Pf-apPOL DNA polymerase inhibition. inhibition, % at 10 µM. 0.25% of 210,000 active. Recombinant Pf-apPOL, molecular beacon fluorescence, 1.5 h
mHTT CaM bind: mHTT-calmodulin interaction abrogation; inhibition, % at 15 µM; 3.6% of 190,000 active; AID 1671202; P42858; AlphaScreen His-mHTT/GST-CaM binding, luminescence
Target sequence (P42858 whole entry, looked up, change not shown): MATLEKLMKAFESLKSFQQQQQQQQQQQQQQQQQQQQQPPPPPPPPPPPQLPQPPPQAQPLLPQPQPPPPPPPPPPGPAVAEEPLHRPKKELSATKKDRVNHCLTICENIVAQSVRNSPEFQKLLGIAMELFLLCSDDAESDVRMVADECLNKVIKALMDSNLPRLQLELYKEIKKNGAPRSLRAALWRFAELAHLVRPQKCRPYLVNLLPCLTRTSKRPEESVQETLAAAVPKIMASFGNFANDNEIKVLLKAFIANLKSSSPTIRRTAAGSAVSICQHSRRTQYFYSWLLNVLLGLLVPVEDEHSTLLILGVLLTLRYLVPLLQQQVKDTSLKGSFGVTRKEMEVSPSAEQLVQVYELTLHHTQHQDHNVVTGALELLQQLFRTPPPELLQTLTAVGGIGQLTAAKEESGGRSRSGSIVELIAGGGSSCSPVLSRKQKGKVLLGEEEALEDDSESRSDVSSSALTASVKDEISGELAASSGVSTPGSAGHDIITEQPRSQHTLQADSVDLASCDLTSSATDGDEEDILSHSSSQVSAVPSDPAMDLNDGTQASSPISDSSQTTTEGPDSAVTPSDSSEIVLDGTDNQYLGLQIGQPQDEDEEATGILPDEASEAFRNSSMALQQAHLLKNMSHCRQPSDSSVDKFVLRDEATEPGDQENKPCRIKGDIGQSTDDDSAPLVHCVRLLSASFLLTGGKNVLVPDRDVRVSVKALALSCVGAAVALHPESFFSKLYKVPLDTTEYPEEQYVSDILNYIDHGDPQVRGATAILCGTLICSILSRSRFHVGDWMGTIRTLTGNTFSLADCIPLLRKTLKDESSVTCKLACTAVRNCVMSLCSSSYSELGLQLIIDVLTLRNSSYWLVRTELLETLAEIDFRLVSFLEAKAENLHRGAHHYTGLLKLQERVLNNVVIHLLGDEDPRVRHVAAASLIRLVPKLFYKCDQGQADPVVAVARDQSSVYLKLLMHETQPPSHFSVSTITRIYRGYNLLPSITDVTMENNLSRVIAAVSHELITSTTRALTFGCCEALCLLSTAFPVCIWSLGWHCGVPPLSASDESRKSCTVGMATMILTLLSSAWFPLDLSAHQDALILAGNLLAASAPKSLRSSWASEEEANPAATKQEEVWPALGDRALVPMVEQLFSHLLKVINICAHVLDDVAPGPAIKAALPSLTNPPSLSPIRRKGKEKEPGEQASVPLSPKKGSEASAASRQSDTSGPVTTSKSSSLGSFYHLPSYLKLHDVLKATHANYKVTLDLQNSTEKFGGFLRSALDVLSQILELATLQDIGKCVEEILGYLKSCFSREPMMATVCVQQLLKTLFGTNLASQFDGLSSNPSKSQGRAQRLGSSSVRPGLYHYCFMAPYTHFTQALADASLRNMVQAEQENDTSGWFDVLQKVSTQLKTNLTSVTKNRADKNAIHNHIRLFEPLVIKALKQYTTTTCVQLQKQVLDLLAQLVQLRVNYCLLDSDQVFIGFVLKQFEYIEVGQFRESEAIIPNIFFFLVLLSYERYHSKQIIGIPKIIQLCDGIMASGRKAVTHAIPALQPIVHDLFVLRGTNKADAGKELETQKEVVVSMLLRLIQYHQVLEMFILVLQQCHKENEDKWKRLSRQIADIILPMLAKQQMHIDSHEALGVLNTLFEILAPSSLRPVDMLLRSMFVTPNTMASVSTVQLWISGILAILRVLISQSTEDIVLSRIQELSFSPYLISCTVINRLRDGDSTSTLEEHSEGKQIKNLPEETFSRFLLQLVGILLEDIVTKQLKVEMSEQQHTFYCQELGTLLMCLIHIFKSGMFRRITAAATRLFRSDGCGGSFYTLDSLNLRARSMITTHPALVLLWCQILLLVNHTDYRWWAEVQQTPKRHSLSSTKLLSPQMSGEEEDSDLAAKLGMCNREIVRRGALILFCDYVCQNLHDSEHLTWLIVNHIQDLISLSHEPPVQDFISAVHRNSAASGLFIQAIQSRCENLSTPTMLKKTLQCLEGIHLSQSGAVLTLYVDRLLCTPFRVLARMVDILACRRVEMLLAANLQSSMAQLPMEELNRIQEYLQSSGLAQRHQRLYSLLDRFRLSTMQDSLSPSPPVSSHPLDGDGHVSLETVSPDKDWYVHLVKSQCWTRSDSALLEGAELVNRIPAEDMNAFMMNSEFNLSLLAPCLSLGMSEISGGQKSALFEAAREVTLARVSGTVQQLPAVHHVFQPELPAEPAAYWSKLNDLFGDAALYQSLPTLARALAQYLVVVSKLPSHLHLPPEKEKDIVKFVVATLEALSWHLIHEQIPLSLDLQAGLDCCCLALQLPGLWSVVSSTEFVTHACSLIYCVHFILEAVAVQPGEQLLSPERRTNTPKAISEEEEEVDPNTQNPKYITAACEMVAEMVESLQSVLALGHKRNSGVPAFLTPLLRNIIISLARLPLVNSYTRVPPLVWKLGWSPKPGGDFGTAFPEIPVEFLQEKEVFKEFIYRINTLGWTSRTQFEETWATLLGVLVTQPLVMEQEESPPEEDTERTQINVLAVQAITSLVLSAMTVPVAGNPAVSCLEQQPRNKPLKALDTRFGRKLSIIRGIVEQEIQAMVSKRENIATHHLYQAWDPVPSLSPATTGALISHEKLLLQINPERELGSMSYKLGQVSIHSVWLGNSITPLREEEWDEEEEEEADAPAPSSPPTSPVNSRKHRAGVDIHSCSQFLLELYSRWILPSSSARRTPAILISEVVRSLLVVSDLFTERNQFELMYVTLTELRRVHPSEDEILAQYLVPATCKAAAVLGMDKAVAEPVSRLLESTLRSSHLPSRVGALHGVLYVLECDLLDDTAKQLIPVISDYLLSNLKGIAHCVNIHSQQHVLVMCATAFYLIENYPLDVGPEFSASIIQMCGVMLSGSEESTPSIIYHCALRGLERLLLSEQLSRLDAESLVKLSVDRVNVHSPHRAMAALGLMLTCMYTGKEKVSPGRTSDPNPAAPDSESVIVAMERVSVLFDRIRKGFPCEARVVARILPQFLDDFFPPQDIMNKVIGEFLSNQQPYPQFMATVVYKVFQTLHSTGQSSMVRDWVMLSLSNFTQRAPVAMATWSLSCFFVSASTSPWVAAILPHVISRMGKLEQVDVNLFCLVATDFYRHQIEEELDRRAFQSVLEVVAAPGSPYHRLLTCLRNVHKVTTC
Large screens that a line does not name were inactive. No stated cut-off is given here; in the data, active means inhibition above about 50%; inactive means the rest.

COc1ccc(C2C=C(c3ccc(F)cc3)Nc3nnnn32)c(OC)c1 (stereo unspecified)	none
CCc1cccc(NC(=O)C(=O)c2c(O)[nH]c3ccccc23)c1	none
N=C1NC(=O)/C(=C/c2cc(Br)cc(Cl)c2O)S1	none
O=S(=O)(Nc1ccc(F)cc1)c1cccnc1Nc1cccc(Cl)c1	mHTT CaM bind 93
Cc1ccc(C)n1-c1ccc(C=NNc2ccc(F)cc2F)cc1	none (no result: mHTT CaM bind)
CC(O)Cn1c2ccccc2c2cc(Cl)ccc21 (stereo unspecified)	none
O=C1c2ccccc2C(=O)c2c1cccc2S(=O)(=O)Nc1ccc(Cl)cc1	mHTT CaM bind 70
CNc1cc(Nc2ccccc2)c2c3c(onc13)-c1ccccc1C2=O	mHTT CaM bind 98.0
CCOC(=O)c1cnc2nc(C)ccc2c1Nc1cc(F)ccc1Cl	none
CCN(CC)c1ccc(CN2CCN(c3ncccn3)CC2)cc1	none
Cc1ccc(C(c2ccc(C)o2)c2cccc([N+](=O)[O-])c2O)o1	mHTT CaM bind 79
CC(=O)N1CCC2(CC1)N=C(c1cc(Cl)ccc1O)CC(c1ccc(F)cc1)N2 (stereo unspecified)	mHTT CaM bind 100
COc1ccc(OC)c(C2C3=C(Nc4c2c(=O)n(C)c(=O)n4C)c2ccccc2C3=O)c1 (stereo unspecified)	none
O=C1C([N+](=O)[O-])=C(O)c2cccc3cccc1c23	Pf apPOL inh 70.3 (no result: mHTT CaM bind)
CCOc1ccc(N2CC(c3nnc(NC(=O)Cc4ccccc4C)o3)CC2=O)cc1 (stereo unspecified)	none
O=C(CSc1nnc(NC(=O)c2nc3ccccc3s2)s1)Nc1ccccc1F	none
N#CCC(=O)c1ccc(Cl)cc1	none
CCOc1ccc(N=C2C(=O)N(CN3CCCCC3)c3ccccc32)cc1	mHTT CaM bind 65
Cc1ccc(Oc2ncccc2NC(=O)CSc2ccc(Cl)cc2)c2c1CCC2	none (no result: mHTT CaM bind)
CC1=NN(c2cc(Cl)cc(Cl)c2)C(=O)/C1=C/c1cccn1-c1ccc(S(N)(=O)=O)cc1	mHTT CaM bind 52
COc1ccc(-c2csc(Nc3cccnc3)n2)cc1	none (no result: mHTT CaM bind)
C[C@@]12CCC=C[C@H]1[C@H](c1ccc(C(F)(F)F)cc1)N(Cc1ccccc1)C2=O	mHTT CaM bind 83
CCC(C)NC(=O)c1c[nH]n2c(=O)c(Cc3ccccc3Cl)c(C)nc12 (stereo unspecified)	mHTT CaM bind 59
CCOC(=O)C1CCN(c2nc(-c3ccc(C)cc3)nnc2C)CC1	none
CCOc1cc(C2C(C#N)=C(N)Oc3n[nH]c(-c4ccccn4)c32)ccc1O (stereo unspecified)	mHTT CaM bind 52
CCOc1ccc(-c2cc(C(=O)NCc3cccnc3)c3ccccc3n2)cc1	none
COc1ccc(C2CC(O)(c3ccccc3)Oc3c(C)ccc(C(C)C)c32)cc1 (stereo unspecified)	mHTT CaM bind 54.7
Cc1oc2cc(O)ccc2c(=O)c1-c1ccc(Cl)cc1	none
Cc1ccc(F)cc1NC(=O)Cn1[nH]c2c(cnc3ccc(F)cc32)c1=O	mHTT CaM bind 95
COc1ccc([C@H]2C[C@H](O)[C@@H](n3cc(COC(=O)c4ccccc4)nn3)CN2CC2CCCCC2)cc1	mHTT CaM bind 69
Oc1ccc(Cl)cc1C1=NNC(c2ccc(Br)cc2)C1 (stereo unspecified)	mHTT CaM bind 75
CCCCN(CC)C(=O)c1ccc2c(c1)NC(=O)C(N1CCOCC1)S2 (stereo unspecified)	none
COc1ccc(C(O)=C2C(=O)C(=O)N(CCCN(C)C)C2c2cccc(OC)c2OC)c(C)c1 (stereo unspecified)	none
Fc1ccccc1CN1CCc2nc(N3CCN(c4ccccc4)CC3)ncc2C1	none
O=C(Nc1ccccc1Cl)C1CCCN(C(=O)c2ccccc2F)C1 (stereo unspecified)	none
CC1=NN(C(=O)c2cccc(Cl)c2)C(O)(c2ccc(Cl)cc2)C1 (stereo unspecified)	mHTT CaM bind 54
COc1ccc(C(C[N+](=O)[O-])c2c(C)[nH]c3ccccc23)c(OC)c1 (stereo unspecified)	mHTT CaM bind 62.8
O=C(Cc1ccc(F)cc1)NCCS(=O)(=O)N1CCN(CCc2ccccc2)CC1	none
C(=NN=Cc1cccnc1)c1cccnc1	none (no result: mHTT CaM bind)
COCCCNC(=O)C1C2C(=O)N(Cc3ccccc3)CC23C=CC1(C)O3 (stereo unspecified)	none
CCOCC(=O)N1CCCC(c2ccnc(Nc3cccc(F)c3)n2)C1 (stereo unspecified)	mHTT CaM bind 62
O=C(NCc1cnccn1)c1ccnc(N2CCNC(c3ccccc3)C2)c1 (stereo unspecified)	mHTT CaM bind 69.5
COC(=O)c1ccc(NC2SC(=O)N(c3ccc(F)cc3)C2=O)cc1 (stereo unspecified)	none
CCC(CC)C(=O)NCCC1CCN(C(=O)c2ccccc2)CC1	none
C[C@H]1C(c2ccc(F)cc2)=NN(c2ccccc2)[C@@H]1CO	none
C=CCSc1nc2c(c(-c3ccc(C)o3)c1C#N)CCCC2	none
Cc1cc2c(cc1[N+](=O)[O-])OCCO2	none (no result: mHTT CaM bind)
N#C/C(=C\c1ccc(Br)cc1)c1nc(C2CC2)cs1	none
COc1ccc2nc3oc(C(=O)Nc4cccc(C#N)c4)cc3cc2c1	none
CCCc1c(C)nc2c(C(=O)NCc3ccccc3)c[nH]n2c1=O	none
Cc1cc(Br)ccc1OCC(=O)NC(C)c1ccccc1 (stereo unspecified)	none
COc1ccc(S(=O)(=O)Nc2ccccc2C)cc1OC	none
COc1ccc(N2CC(c3nnc(NC(=O)COc4ccc(F)cc4)o3)CC2=O)cc1 (stereo unspecified)	none
CCC(=O)N1c2ccccc2NC2=C(C(=O)CC(C)(C)C2)C1c1ccc(Br)s1 (stereo unspecified)	none
Cc1cccc(N2CCN(C(=O)C3CC(=O)N(CCc4ccccc4)C3)CC2)c1 (stereo unspecified)	none
COc1nc(-c2cccs2)cc(-c2ccc(C)cc2)c1C#N	Pf apPOL inh 53
O=C(CSc1nc2ccc([N+](=O)[O-])cc2s1)N1CCCCC1	none
COc1ccccc1-n1nc(C(=O)N(C)c2ccc(C(C)C)cc2)c2ccccc2c1=O	none
Cc1ccc(CNC(=O)c2c[nH]n3c(=O)c(Cc4ccc(Cl)cc4)c(C)nc23)cc1	mHTT CaM bind 96
O=C(c1ccc(N2CCc3ccccc32)c([N+](=O)[O-])c1)N1CCC2(CC1)OCCO2	mHTT CaM bind 77
COc1ccc(CC(=O)Nc2nnc(C3CC(=O)N(c4ccccc4)C3)o2)cc1 (stereo unspecified)	mHTT CaM bind 92
CN1CCc2c(sc3c2C(=O)NC(c2ccc(COc4ccc(Cl)c(Cl)c4)o2)N3)C1 (stereo unspecified)	mHTT CaM bind 81.0
O=C1C2CC=C(Cl)CC2C(=O)N1CNc1ccccc1 (stereo unspecified)	none
COc1ccc(C(=O)C=Cc2ccc(OC)c(OC)c2)c(O)c1	mHTT CaM bind 50.1
COc1ccc(-c2nnc(NC(=O)c3cccs3)o2)cc1	mHTT CaM bind 66.0
CNc1cc(-n2nc(C)cc2-c2ccccc2)ncn1	none
Cn1nc(C(=O)NCc2ccccc2)c2c1CCN(C(=O)Cc1ccc(F)cc1)C2	mHTT CaM bind 78
Cc1ccc2[nH]cc(-c3nc(-c4ccc(C(F)(F)F)cc4)no3)c(=O)c2c1	none
COCC(C)(O)CNC(=O)c1ccc2c(c1)OCO2 (stereo unspecified)	none
Cc1ccc(C(=O)N2CCCC(c3nc(CCNC(=O)C4CC4)cs3)C2)s1 (stereo unspecified)	none
Cc1cc(C)cc(N=C2NC(=O)/C(=C/c3ccccc3)S2)c1	none
O=C(Cc1cccs1)NC1CC(=O)N(c2ccc3c(c2)OCO3)C1 (stereo unspecified)	none
O=C(O)CC1c2ccccc2Oc2ccccc21	none
COc1ccc(NC(=O)c2c(NC(=O)CN3CCCC3)sc3c2CCC3)c(OC)c1	none

Source: PubChem
